Screening results from PubChem BioAssay.
An excerpt weighted towards active compounds, which were near 3.6% of everything screened.
Pf apPOL inh = Pf-apPOL DNA polymerase inhibition; Recombinant Pf-apPOL, molecular beacon fluorescence, 1.5 h; inhibition, % at 10 µM; hit rate 0.25% among 210,000
mHTT CaM bind = mHTT-calmodulin interaction abrogation; P42858; AlphaScreen His-mHTT/GST-CaM binding, luminescence; inhibition, % at 15 µM; hit rate 3.6% among 190,000
A number is an active result; . = inactive; / = not tested or not shown. No stated cut-off is given here; in the data, active means inhibition above about 50%; inactive means the rest.

SMILES	Pf apPOL inh	mHTT CaM bind
Cc1ccc(NC(=O)C2CCCN(c3nccc4sccc34)C2)cc1F (stereo not drawn)	.	.
Cc1cc(C)n(CC2CCN(C(=O)c3ccc(=O)n(C)n3)CC2)n1	.	.
CS(=O)(=O)c1ccc2nc(NS(=O)(=O)c3ccccc3)sc2c1	/	.
CCCCNC(=O)c1cnn2c(C)c(Cc3cc(C)ccc3C)c(C)nc12	.	.
Cc1ccc(N=Cc2cc(Cl)cc([N+](=O)[O-])c2O)c(O)c1	.	56
CCCN1C/C(=C\c2ccc3c(c2)OCO3)C(=O)/C(=C/c2ccc3c(c2)OCO3)C1	.	63.0
Cc1nnc(SC2CC(=O)N(c3ccc(Br)cc3)C2=O)s1 (stereo not drawn)	.	.
O=C(NCCc1cccc(Cl)c1)c1ccc(Cl)cc1[N+](=O)[O-]	.	.
O=C(NC(Nc1ccc(Cl)cc1)C(Cl)(Cl)Cl)c1cccc([N+](=O)[O-])c1 (stereo not drawn)	.	99
COc1cc([N+](=O)[O-])ccc1-c1ccc(/C=C2/C(=O)N(c3cccc(Cl)c3)N=C2C)o1	.	.
O=[N+]([O-])c1ccccc1N=Cc1sc2ccccc2c1O	.	.
O=C1N=C(N2CCOCC2)S/C1=C/c1ccccc1O	.	.
CCCc1cc(C(=O)N2CCCC2c2c(C)noc2C)no1 (stereo not drawn)	.	.
Cc1cccc(NC(=O)NCCC2CCN(S(=O)(=O)c3ccc(F)cc3)CC2)c1C	.	.
Cc1oc(C2CCN(C(=O)c3ccccc3F)CC2)nc1C(=O)N(C)C	.	.
COc1ccccc1Oc1ccc2c(c1)C(=O)N(c1cccc3ncccc13)C2=O	.	75
Cn1c(=O)c2c(ncn2CC(=O)N/N=C/c2ccco2)n(C)c1=O	/	.
O=C(NCc1ccco1)C1CCN(c2nc3ccc(-c4cncnc4)nc3s2)CC1	.	.
CS(=O)(=O)N(CC(=O)N1CCC(Cc2ccccc2)CC1)c1cccc([N+](=O)[O-])c1	.	.
CC1(C)CC(=O)C2=C(C1)c1c(ccc3ncccc13)NC2c1ccc(Cl)cc1 (stereo not drawn)	57.8	.
Cc1[nH]nc(SCC(=O)Nc2cccc(Cl)c2)c1[N+](=O)[O-]	.	.
COc1cccc(C=C2Oc3c(ccc4c3CN(Cc3ccco3)CO4)C2=O)c1	.	.
Cc1cc(NC(=O)c2ccc(C(=O)Nc3cc(C)on3)nc2)no1	.	.
COc1ccc(Br)cc1C1=N/C(=C/c2ccc(OC)c(OC)c2OC)C(=O)O1	.	.
Cc1ccc2c(c1)N(C)C(=O)c1cc(NC(=O)CN3C(=O)c4ccccc4C3=O)ccc1O2	.	.
SMILES	Pf apPOL inh	mHTT CaM bind
O=[N+]([O-])c1ccccc1CN1CCC(O)CC1	.	.
O=C(NCc1cccc(Br)c1)c1ccc2c(c1)NC(=O)C1CCCCN21 (stereo not drawn)	.	.
Nc1ccc(-c2nc3ccc(-c4nc5ccc(N)cc5[nH]4)cc3[nH]2)cc1	.	51.0
CCNC(=O)C1CC(c2ccc(F)c(C)c2)CN(C(C)=O)C1 (stereo not drawn)	.	.
O=C(c1ccc(-c2ccsc2)nc1)N1CCN(C2CCCCC2)CC1	.	.
O=C(/C=C/c1ccc(-c2ccccc2[N+](=O)[O-])o1)c1ccco1	.	71
Cc1cc(C(=O)N2CCc3nc4cc(-c5ccccc5Cl)[nH]n4c(=O)c3C2)nn1C	.	.
O=C1OCCN1C(=O)[C@H]1[C@H](c2ccc([N+](=O)[O-])cc2)C(c2ccc(F)cc2)=NN1c1ccccc1	.	54
Cc1cc(Cl)ccc1NC(=O)N1CC2CC(NS(C)(=O)=O)C1C2 (stereo not drawn)	.	.
COc1ccc(OC)c(C=C2Oc3c(ccc4c3CN(CCN3CCOCC3)CO4)C2=O)c1	.	54
O=C(c1ccco1)N1CCCC2(C1)Nc1ccccc1NC2=NCc1ccccc1 (stereo not drawn)	.	83.8
COc1cccc(C2=NC(C)(C)NC(c3ccccc3O)C2)c1 (stereo not drawn)	.	65
Cc1ccc(C2=NN(C(=O)CN3CCC(C(N)=O)CC3)C(c3ccccc3)C2)c(C)c1 (stereo not drawn)	.	56
CC(C)C(C(=O)Nc1cccc(C(F)(F)F)c1)N1C(=O)c2ccccc2C1=O (stereo not drawn)	.	.
Cc1onc(-c2ccccc2Cl)c1C(=O)Nc1ccc(Cl)c(Cl)c1	.	80
COC(=O)c1ccccc1NC(=O)c1nc(-c2cccc(F)c2)n2c1CCCCC2	.	.
Cc1cccc(C2CC(c3ccc(F)cc3)Nc3nc(N)nn32)c1 (stereo not drawn)	.	.
Cc1cccc(N2COc3cc4c(cc3C2)OCO4)c1	.	59.0
CC(C)(C)c1cc(C(C)(C)C)n(-c2cc(Cl)ccc2Cl)n1	.	/
CC(C)N(Cc1c[nH]c2ccccc12)C(=O)Nc1ccc(Cl)c(Cl)c1	.	68
COc1ccc(C2CC(C(F)(F)F)n3nc(C(=O)Nc4ccc(C)c(C)c4)cc3N2)cc1 (stereo not drawn)	.	.
O=C(Nc1c2c(nn1-c1ccc([N+](=O)[O-])cc1)CSC2)c1ccc(F)cc1	58	.
O=C1c2ccccc2-c2onc3ccc(Cl)c1c23	.	.
Cc1ccc(NC(=O)N2CCc3nc(C)ncc3C2)cc1	.	.
CCCNc1cc(N2CCC(CCC(=O)NCc3cccc(Cl)c3)CC2)ncn1	.	.
SMILES	Pf apPOL inh	mHTT CaM bind
O=[N+]([O-])c1c(N2CCOCC2)c([N+](=O)[O-])c(N2CCOCC2)c([N+](=O)[O-])c1N1CCOCC1	.	.
COc1ccc(S(=O)(=O)N2CCC(C(=O)Nc3cccc(C(C)=O)c3)CC2)cc1	99.0	.
COc1cccc(N2CCN(C(=O)C3CCCC3)C(C)C2=O)c1 (stereo not drawn)	.	.
Cc1ccc(-n2c(SCc3cccc([N+](=O)[O-])c3)nc3[nH]ncc3c2=O)cc1Cl	.	58
CC(C)NC1CCCc2c1[nH]c1ccc([N+](=O)[O-])cc21 (stereo not drawn)	.	.
COc1ccc(Cl)cc1NC(=O)c1c(NCc2cccnc2)sc2c1CCCC2	.	79
O=C(Sc1n[nH]c(=O)[nH]c1=O)c1cccc(Br)c1	.	.
CN(C)c1ccc(C=NNC2=NCCN2)cc1	.	/
c1csc(Cc2nc(-c3cccs3)no2)c1	/	.
CCOC(=O)NC(=O)C(C#N)=Cc1ccc(N(C)C)cc1	.	/
Cc1ccc(C2C3=C(NCCN=C3c3ccccc3)C(=O)N2c2ccccc2)cc1 (stereo not drawn)	.	80.0
CC1CCCCN1S(=O)(=O)c1ccc2[nH]c(=O)cc(C(=O)NCc3ccccc3Cl)c2c1 (stereo not drawn)	.	63
CCCn1cnnc1C1CCCCN1C(=O)CCc1ccccc1OC (stereo not drawn)	.	.
Cc1ccccc1CNC(=O)c1ccc2c(c1)Sc1ncccc1C(=O)N2C	.	.
Cc1cc(C)c2sc(N(CCCN3CCOCC3)C(=O)COc3ccccc3)nc2c1	.	.
CN(C)c1ccc(CN2C(=O)CCC2(C)C(=O)NCc2ccccc2)cc1 (stereo not drawn)	.	.
COc1ccc(/C=C2\C(=O)NC(=O)N(c3cc(C)cc(C)c3)C2=O)cc1OC	.	.
COc1cccc(C(=O)N2CCC(n3nc(-c4ccsc4)ccc3=O)CC2)c1	.	100
